M1 ag parental: counter-screen for M1 agonists: effect in parental CHO-K1 cells; activation, % at 3 µM; AID 602248, 2012; hit rate 0.48% among 360,000; Fluo-8 calcium fluorescence; scaled to maximal ATP response, vehicle zero; in the data active = activation above about 15%;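 also: untransfected CHO-K1 host cells lacking M1 receptor as counterscreen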
CHO-K1 Ca antag: nonselective inhibitor or artifact in parental CHO-K1 cells | hit rate 0.6% among 360,000 | AID 602250 | inhibition, % at 3 µM | ATP-induced calcium, Fluo-8 fluorescence;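 active = inhibition above a per-plate cutoff, the plate's mean sample inhibition plus 3 SD, cut at about 24% in these data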;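 also: 0% = DMSO plus EC80 ATP and 100% = DMSO alone without ATP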
M1 antag: human M1 muscarinic receptor antagonists, primary screen, CHO-K1 cells, Fluo-8 calcium fluorescence, 1536-well. inhibition, % at 3 µM. AID 588852, 2011. CHO-K1 hM1, ACh EC80 antagonist. hit rate 1.3% among 360,000;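 active = percent inhibition above its own plate's cutoff, namely the mean of that plate's compound wells plus 3 SD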;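 also: peak over basal fluorescence ratio during 140 s after agonist addition; 0% = ACh EC80 plus DMSO and 100% = DMSO alone without agonist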
Target sequence (P11229 whole entry, looked up): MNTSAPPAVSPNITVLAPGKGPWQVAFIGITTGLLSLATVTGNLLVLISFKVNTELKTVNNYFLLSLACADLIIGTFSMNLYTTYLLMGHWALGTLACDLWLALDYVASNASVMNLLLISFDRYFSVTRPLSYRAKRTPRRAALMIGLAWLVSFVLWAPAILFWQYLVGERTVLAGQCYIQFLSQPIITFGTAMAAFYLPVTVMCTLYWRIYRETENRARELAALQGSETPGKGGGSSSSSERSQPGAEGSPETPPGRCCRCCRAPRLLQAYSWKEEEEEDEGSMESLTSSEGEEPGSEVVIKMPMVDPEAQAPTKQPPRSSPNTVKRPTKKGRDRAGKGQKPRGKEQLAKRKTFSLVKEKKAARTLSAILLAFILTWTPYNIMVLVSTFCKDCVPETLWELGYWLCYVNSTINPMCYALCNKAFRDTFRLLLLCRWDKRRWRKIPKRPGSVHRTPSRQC
M1 PAM: human M1 muscarinic receptor positive allosteric modulators, primary screen, CHO-K1 cells, Fluo-8 calcium fluorescence, 1536-well. CHO-K1 hM1, ACh EC20; 0% = ACh EC20, 100% = maximal ACh. Muscarinic acetylcholine receptor M1 (Homo sapiens), P11229. activation, % at 3 µM. hit rate 0.088% among 360,000; in the data active = activation above about 19%, passing the limit was not always enough
CHO-K1 Ca PAM: nonselective calcium activators in parental CHO-K1 cells, primary screen, counter-screen for M1 PAM project, cell-based, Fluo-8 calcium fluorescence, full deck, 1536-well; activation, % at 3 µM; ATP EC20; 0% at ATP EC20, 100% at ATP max; hit rate 0.02% among 360,000; AID 602247, 2012;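 active = activation above the run cutoff, the mean activation of all test compounds plus 3 SD, cut at about 40% in these data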;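 also: peak over basal fluorescence ratio in a 140 s read after ATP addition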
M1 ag: human M1 muscarinic receptor agonists, primary screen, Fluo-8 calcium fluorescence, CHO-K1 cells, HTS; CHO-K1 hM1, agonist mode; 0% DMSO, 100% acetylcholine EC100; Muscarinic acetylcholine receptor M1 (Homo sapiens), P11229; hit rate 0.33% among 360,000; activation, % at 3 µM; AID 588814, 2011;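 active = activation above the run's mean compound activation plus 3 SD, cut at about 16% in these data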;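 also: peak over basal fluorescence ratio within a 140 s kinetic read after compound addition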
Active calls of the source: *. In the library only some 2.3% were active in any assay of this set; here they are far more common.

SMILES | M1 ag parental | CHO-K1 Ca antag | M1 antag | M1 PAM | CHO-K1 Ca PAM | M1 ag
O=C(c1ccc(CSc2nc3ccncc3[nH]2)cc1)N1CCN(c2cccc(Cl)c2)CC1 | 10 | 9 | 36* | -20 | 1 | -5
CO/N=C(/CS(=O)(=O)c1ccc(C)cc1)c1ccc(OC)cc1 | 0 | -9 | -11 | 4 | 0 | -4
Cc1nc(NC(=O)COC(=O)CCc2ccccc2)c(Cl)cc1Cl | -1 | -2 | -14 | 25* | -8 | 2
O=[N+]([O-])c1ccccc1/C=N\N1CCN(c2ccccc2)CC1 | 28* | 1 | 0 | -12 | 7 | -7
CC(C)Cn1c(N)c(C(=O)COC(=O)c2ccc(O)cc2)c(=O)n(C)c1=O | 4 | -6 | -4 | 7 | 6 | -2
CN(C(=O)COC(=O)c1ccc(Cl)c(S(=O)(=O)NCc2ccccc2)c1)C1CCS(=O)(=O)C1 (stereo unspecified) | 1 | -14 | -4 | 1 | 9 | -2
Cc1c2cnn(CC(=O)NCCN3CCOCC3)c(=O)c2c(C)n1Cc1ccccc1 | 6 | 4 | 32* | -14 | -3 | -4
COc1ccc(S(=O)(=O)N(CC(=O)NCC2CCCO2)c2ccc(F)cc2)cc1OC (stereo unspecified) | 1 | 26* | 16 | 0 | -6 | -1
Fc1ccccc1CNc1ncnc2sccc12 | 12 | 9 | 18 | 3 | 12 | 5
CC(C)CCOc1ccc(C(=O)NCC(c2ccco2)N(C)C)cc1 (stereo unspecified) | -1 | -4 | 28* | -30 | 7 | -12
CCOC(=O)Cn1c(=O)oc2cc(S(=O)(=O)NCCc3ccc(C)cc3)ccc21 | 4 | -5 | -10 | 3 | 11 | 4
Cc1[nH]c2ccccc2c1C(=O)CN1C(=O)NC2(CC(C)CC(C)(C)C2)C1=O (stereo unspecified) | 35* | 8 | 12 | -2 | 11 | 10
CCOc1cccc(C(=O)N2CCCCC2c2cccnc2)c1 (stereo unspecified) | 0 | 0 | -7 | 6 | 7 | -3
Cn1c(=O)c(C(=O)NNC(=O)c2ccccc2Br)c(O)c2ccccc21 | 0 | -6 | 1 | 2 | -2 | -3
O=C(COc1ccc(Cl)cc1)Nc1ccc(C(=O)NCc2cccnc2)cc1 | 6 | 1 | 8 | 1 | 6 | 1
Cc1[nH]nc(C(=O)NN=Cc2ccccc2Cl)c1N=NN(C)C | 1 | -13 | 12 | -8 | 8 | -2
O=C1c2cccc3c(N4CCCCC4)ccc(c23)C(=O)N1c1ccccc1O | 36* | 30* | 44* | -13 | -7 | 40*
Cc1ccccc1CN(C)CCc1ccccn1 | 0 | -9 | -4 | 8 | 1 | -2
COc1ccc(C(=O)Nc2ccc(N3CCN(Cc4ccccc4)CC3)cc2)cc1 | 2 | -4 | 9 | -7 | 8 | -10
O=C(O)C1Cn2c(nc3c(c2=O)C2(CCCC2)Cc2ccccc2-3)S1 (stereo unspecified) | 0 | -10 | -3 | 3 | 9 | -5
Cc1ccc(NC(=O)CSc2ncc3ccccn23)cc1 | 1 | -12 | 0 | 2 | 10 | -5
CCC1CCCCN1CCCNC(=O)CS(=O)(=O)Cc1nc(-c2cccc(OC)c2)oc1C (stereo unspecified) | 0 | 11 | 17 | -13 | -8 | -6
CC(=O)N1c2ccc(S(=O)(=O)N3CCC(C(=O)N4CCN(c5cc(Cl)ccc5C)CC4)CC3)cc2CC1C (stereo unspecified) | 12 | 26* | 48* | -16 | -18 | 2
COc1cccc(C(=O)C2CCCN(Cc3cn(CC(N)=O)c4ccccc34)C2)c1 (stereo unspecified) | 0 | 32* | 0 | -3 | -11 | -13
Cc1nn(C(C)C(=O)NCCCN2CCCCCC2)c(=O)c2c1sc1ccccc12 (stereo unspecified) | 0 | -20 | 55* | -21 | 27 | -6

Compound activity deposited in PubChem by The Scripps Research Institute Molecular Screening Center.
